Experimental data reported in the supplement of paper PMC12636033.
± gives the standard deviation of the averaged measurements. Over roughly 33,000 sequences, “E-score (rank enrichment, -0.5 to 0.5)” has its median near -0.0028; the highest 2% begin near 0.23. This excerpt belongs to a sample that is enriched for the highest values.

The sequences below were run on 2Sb-muMax20 (muMax20 with two 1,3-bis(methyl)benzene Cys staples, A13C/A17C and Q88C/A92C, C-terminal Lys) (assay: PBM 8-mer E-score (E-score (rank enrichment, -0.5 to 0.5)); higher = stronger preferential binding).
Method: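 Protein binding microarray (universal PBM chip covering all 10-mers in fixed probe flanks) with chemically synthesized human Max(13-93) bHLH-LZ analogs (not full-length Max) bearing noncanonical residues (hArg, Tha, Aib, Nle at 65) and aromatic Cys staples. Read-out per 8-mer (and its reverse complement): E-score (rank-based enrichment, -0.5 to 0.5) and Z-score of median probe intensity.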

Sequence | PBM 8-mer E-score
TGAATGCA | 0.167 ± 0.015
AGGAGGTC | -0.222 ± 0.015
ATATGGAA | 0.0497 ± 0.036
GACTATTA | -0.0384 ± 0.062
ACTTTATC | 0.00955 ± 0.014
CCCCCGCC | -0.0601 ± 0.073
AGCACGTC | -0.156 ± 0.042
ATTACTAG | -0.0604 ± 0.047
CCCGAAAA | 0.0645 ± 0.051
AACCTTGT | -0.108 ± 0.054
AGTGGCTA | -0.0163 ± 0.084
CCACCCAC | 0.239 ± 0.045
ACAGGATA | 0.046 ± 0.059
GTATTACA | 0.253 ± 0.024
GATGCGTA | 0.126 ± 0.054
ATGTAATG | 0.155 ± 0.013
CGTAATTA | 0.202 ± 0.046
CTACCCCA | 0.259 ± 0.021
TAACGATA | 0.261 ± 0.025
AGGGTGGA | -0.0307 ± 0.022
AATGTATA | 0.269 ± 0.02
ATCACCCG | -0.202 ± 0.044
TACGAAGA | 0.16 ± 0.034
AATATATG | 0.3 ± 0.004
CCTGTATA | 0.109 ± 0.011

Sequence | PBM 8-mer E-score
CTTGGAAC | 0.128 ± 0.018
ACCAGGGT | -0.196 ± 0.08
ATATATAT | 0.00253 ± 0.052
AAACCTAG | 0.000475 ± 0.031
GGACGTGA | -0.108 ± 0.045
AATAACTA | 0.151 ± 0.013
GTACAACA | 0.159 ± 0.0065
GACTACTA | 0.123 ± 0.086
CACACCAC | 0.0993 ± 0.072
CGAAAACC | -0.0224 ± 0.019
GGAACACC | -0.18 ± 0.026
AATTTATG | 0.238 ± 0.043
GCCGCCCA | -0.145 ± 0.07
AACCCAAA | 0.0368 ± 0.14
CTACAAAA | 0.0645 ± 0.037
CTCCTTAA | -0.0933 ± 0.1
ATGAACTA | 0.27 ± 0.054
ACGCTCTG | -0.0545 ± 0.0079
ATAATTAC | 0.276 ± 0.0099
CCCCCACC | -0.264 ± 0.062
AACTATTA | 0.252 ± 0.069
TCTTTCAA | 0.0646 ± 0.0097
AGGGGTTA | 0.135 ± 0.04
AAGCTAGG | -0.00121 ± 0.038
ACCCCACC | 0.22 ± 0.074

Sequence | PBM 8-mer E-score
CGCATGCG | 0.279 ± 0.067
CTCCCGGC | -0.268 ± 0.0042
CAAGGCAA | 0.0983 ± 0.056
ATCACCCC | 0.27 ± 0.0061
GGAGAGTA | -0.0215 ± 0.08
ATAATCAA | 0.0744 ± 0.015
GTACAAAA | 0.27 ± 0.0082
CATGCAAG | 0.0851 ± 0.0044
ATAAAGCG | 0.0637 ± 0.015
ACGTGCAA | 0.252 ± 0.037
AACCACGA | 0.068 ± 0.082
TTATGAAA | -0.0227 ± 0.036
CGGCGTGA | -0.113 ± 0.017
GTGTACAA | 0.216 ± 0.039
ATTTACGA | 0.13 ± 0.011
AGGCGGGC | 0.00216 ± 0.077
GTATACAC | 0.0536 ± 0.025
CAACATGA | 0.232 ± 0.044
ATTTTGTA | 0.271 ± 0.013
CCGGTGGA | -0.167 ± 0.015
AGCCTAGA | -0.0899 ± 0.028
TATAACCA | 0.125 ± 0.024
ACCACCCC | 0.165 ± 0.0053
AACACGTA | 0.112 ± 0.046
ACATAGTA | 0.141 ± 0.013

Sequence | PBM 8-mer E-score
CTATTTAA | -0.0132 ± 0.0071
CCAGTAGA | -0.0423 ± 0.068
TGTAGAAA | 0.236 ± 0.0088
AACAGAAA | 0.0674 ± 0.036
TATATCCA | 0.157 ± 0.048
ATGAATTC | 0.133 ± 0.015
AACATAAA | 0.145 ± 0.0096
CTAATTGA | 0.053 ± 0.057
ACCCCTCG | 0.0393 ± 0.084
AATAGGGC | -0.00932 ± 0.054
AGTTTCAC | 0.045 ± 0.0036
ATACGTAT | 0.407 ± 0.031
ACTCTTTC | 0.0291 ± 0.035
GCACAACA | 0.263 ± 0.066
GACATACC | -0.168 ± 0.044
CCTTCACA | 0.298 ± 0.014
AGGGGCTG | 0.252 ± 0.036
AGTGGGCG | 0.237 ± 0.019
AACGTATA | 0.251 ± 0.032
AGTGACTG | -0.0977 ± 0.053
GTATGATA | 0.258 ± 0.026
GTGTTTGA | 0.1 ± 0.029
CATATATC | 0.13 ± 0.055
ACTTACCC | 0.166 ± 0.053
GAAAGGAA | 0.00148 ± 0.06

Sequence | PBM 8-mer E-score
ACAGTACC | -0.0999 ± 0.06
AACAGTTC | 0.0164 ± 0.036
ATACTGCG | 0.0194 ± 0.043
AAGGGTCT | 0.00286 ± 0.1
CATTCTTC | 0.0315 ± 0.021
GACTTCAC | -0.0215 ± 0.052
AATATGAG | -0.034 ± 0.019
AAGTATAA | 0.196 ± 0.052
ATTTGTTG | 0.232 ± 0.0078
ACATACAC | 0.127 ± 0.016
CAATTATA | 0.115 ± 0.045
TACCCTCA | 0.0472 ± 0.026
ACATACCC | -0.0475 ± 0.056
GCGCTGAC | 0.0819 ± 0.0047
CCGATCGG | -0.289 ± 0.039
ATGAGGGA | 0.191 ± 0.062
GAGGCTCC | -0.117 ± 0.064
ACATGTCG | 0.166 ± 0.058
ACACCGTA | 0.0971 ± 0.049
ATTACGAA | -0.000195 ± 0.03
AATACGCA | 0.251 ± 0.0039
ATGAACGG | -0.111 ± 0.0086
AAGATCTA | -0.0269 ± 0.015
AACCCTCT | -0.0379 ± 0.0099
CGCCGCCC | -0.0329 ± 0.11

Sequence | PBM 8-mer E-score
CAGGAGTC | -0.0911 ± 0.039
CATGTCGA | -0.00545 ± 0.041
AGTAATAC | -0.0436 ± 0.038
AAGTTTAG | 0.193 ± 0.079
ACCCGCCG | 0.0869 ± 0.081
ACCATTAA | 0.298 ± 0.038
AATACAAT | 0.105 ± 0.028
CGTCTAGA | -0.162 ± 0.029
GTAATTTA | 0.0825 ± 0.086
ATTTTATG | 0.0605 ± 0.031
CGTATACC | -0.123 ± 0.0037
ACCCTCCA | 0.0708 ± 0.031
AGACCATG | -0.149 ± 0.029
GAGCCCAA | 0.238 ± 0.016
CTTAGGCA | -0.203 ± 0.024
CAAGGAGA | -0.121 ± 0.026
AAAAATAA | 0.0834 ± 0.061
GCTCCGTA | -0.181 ± 0.026
ACGCACAT | 0.235 ± 0.024
TAGACCCA | 0.243 ± 0.021
ATATTGAA | 0.0093 ± 0.059
GCGGGGAA | 0.247 ± 0.02
ATTTTGTG | 0.0967 ± 0.078
CACTATTA | 0.133 ± 0.036
ATTAACTA | 0.237 ± 0.012

Sequence | PBM 8-mer E-score
AAATTGCA | 0.0694 ± 0.01
GCCGTCAA | -0.0475 ± 0.027
GCATGCGA | 0.266 ± 0.042
GTGGGATA | 0.274 ± 0.071
CCTCCACC | 0.0772 ± 0.089
GCCAATTA | 0.127 ± 0.041
ACGAAGAT | 0.0215 ± 0.059
ACTCACTC | 0.00443 ± 0.03
ACTTCATA | 0.0718 ± 0.0033
AAGACCTA | 0.0674 ± 0.017
AATGCAAG | 0.134 ± 0.016
CCATGGGG | -0.134 ± 0.03
ATCAAACG | -0.0315 ± 0.075
AAGATACT | 0.151 ± 0.031
CAGGAATA | -0.0263 ± 0.13
ACCGGGTA | -0.1338 ± 0.00064
AGAGCAAA | -0.124 ± 0.036
CGTCCGAA | -0.121 ± 0.017
CAGAGGCG | -0.0537 ± 0.004
GGAAAGCC | -0.00378 ± 0.093
AGCATTAC | -0.0652 ± 0.011
CGCAGACG | -0.0875 ± 0.1
